The supplement of paper PMC8269313

Tested on: 4T1
Test: % inhibition of 4T1 cell number vs DMSO control; higher = stronger growth inhibition
Conditions: 1 µM, 3 days
In short: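 4T1-H2B-GFP mouse breast cancer cells (3000 per well, 2% FBS medium) were seeded in 96-well imaging plates on plastic, denuded lung or mCAF1 fibroblast-derived matrix, Matrigel (15 μg/mL) or 0.2% gelatin; edge wells were left unused. After 16 h, kinase inhibitors were added at 1 μM final for 3 days. Plates were formalin-fixed, DAPI-stained and imaged on an INCell Analyzer 2200, and GFP-positive nuclei were counted. Percent inhibition of cell number was calculated relative to DMSO control.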

[1] = substrate: lung fibroblast-derived matrix
[2] = substrate: mCAF1 fibroblast-derived matrix

SMILES	% inhibition of 4T1 cell number (substrate: Matrigel) [%]	% inhibition of 4T1 cell number (substrate: gelatin) [%]	% inhibition of 4T1 cell number [1] [%]	% inhibition of 4T1 cell number [2] [%]	% inhibition of 4T1 cell number (substrate: plastic) [%]
O=C(Nc1ccc(-c2cn[nH]c2)cc1)C1COc2ccccc2O1 (stereo not given) [Rho Kinase Inhibitor V]	-9.35	14.6	-8.88	7.12	-3.09
COc1cc(Nc2ncc3ccn(-c4cccc(CCC#N)c4)c3n2)cc(OC)c1OC [Keratinocyte Differentiation Inducer]	91.6	89	93.7	97.6	94.4
Cn1cnc2cc3c(Nc4cccc(Br)c4)ncnc3cc21	5.46	-49.9	-0.216	-36.5	-21.9
COc1cc2c(cc1OC)-c1[nH]nc(Nc3cccc(F)c3)c1C2 [PDGF Receptor Tyrosine Kinase Inhibitor IV]	94.6	84.5	-13.5	89.7	74.7
O=C1Nc2ccc(Cl)cc2/C1=C/c1cc(Cl)c(O)c(Cl)c1 [PKR Inhibitor, Negative Control]	-11.8	-80.4	86.7	8.78	-63.2
CC(C)[C@H](CO)Nc1nc(Nc2cccc(Cl)c2)c2ncn(C(C)C)c2n1 [Purvalanol A]	-8.87	15.8	83.6	40.3	-20.5
COc1cc2ncnc(Nc3cccc(Cl)c3)c2cc1OC	19.4	-16.6	-4.35	6.77	36
Cc1cncc2cccc(S(=O)(=O)N3CCCN(C(=O)CN)C[C@@H]3C)c12 [Rho Kinase Inhibitor IV]	-39.7	-28.9	92.9	15.7	-103
N#C/C(=C\c1ccc(O)c(O)c1)C(=O)NCc1ccccc1	-13.1	42.5	-21.1	15.2	-38
COc1ccc(CNc2nc(N(CCO)CCO)nc3c2ncn3C(C)C)cc1 [Cdk2 Inhibitor III]	-37	15.9	6.49	22	-27.8
CN(C)CCCn1cc(C2=C(c3c[nH]c4ccccc34)C(=O)NC2=O)c2ccccc21 [Bisindolylmaleimide I]	46.6	41.5	-13.3	13.1	57.2
COc1ccc(COc2ccc(Cc3cnc(N)nc3N)cc2OC)cc1 [cFMS Receptor Tyrosine Kinase Inhibitor]	-15.7	-87.3	2.62	11.3	-59.7
Cc1ccc(S(=O)(=O)/C=C/C#N)cc1	18.5	38.2	-8.23	-0.662	5.77
CC(C)n1cnc2c(NCc3ccccc3)nc(NCCCO)nc21 [Bohemine]	16.5	13	0.282	-0.566	-30.7
O=C(O)c1ccc2c3c1cccc3c(=O)n1c3ccccc3nc21	30.6	44.3	-11.4	31.2	32.2
COc1cc2ncc(-c3ccccc3)nc2cc1OC	20.6	47	-16.1	27.8	39.5
CCN(CC)CCCCN1c2ccccc2Oc2ccc(Cl)cc21 [Akt Inhibitor X]	72.7	46.6	-2.93	-26.9	40
O=Nc1c(-c2c(O)[nH]c3cc(Br)ccc23)[nH]c2ccccc12 [GSK-3 Inhibitor IX]	-37.5	-7.89	-2.79	55.1	42.2
O=C1c2ccccc2-c2n[nH]c3cccc1c23 [JNK Inhibitor II]	-51.1	-11.8	-2.64	27.7	-62.6
COc1cc2ncnc(N3CCN(C(=O)Nc4ccc(Oc5ccccc5)cc4)CC3)c2cc1OC [PDGF Receptor Tyrosine Kinase Inhibitor III]	-4.76	-15.1	-1.37	49.3	-34.7
CCOC(=O)c1c(C)[nH]c(/C=C2\C(=O)Nc3ccccc32)c1C [VEGF Receptor 2 Kinase Inhibitor I]	21.5	-34.8	-12.5	-29.2	16.8
NC(=O)Nc1sc(-c2ccccc2)cc1C(N)=O [IKK-2 Inhibitor VI]	-32	-1.17	-16	28.5	-60
CC(C)(C)c1ccc(S(=O)(=O)Nc2ccc(-n3ccnc3)cc2)cc1 [Stem-Cell Factor/c-Kit Inhibitor, ISCK03]	40.2	60.6	90.5	7.06	39.4
